{"source": "PubChem BioAssay (EPA / NIEHS)", "note": "Inconclusive results are not listed. Active and inactive are the calls of the source. Rule for the calls: active = hit-call score of the fitted dose curve at least 0.9, where 1 is the maximum; inconclusive = response in the unintended direction; inactive = score below 0.9.", "data": [{"test": "ACEA_ER_AUC_viability: ACEA Biosciences xCELLigence Real-Time Cell Analysis on Estrogen Receptor Agonism for Viability (AID 2283782);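 note: continuous compound exposure with impedance area under curve over 80 h; hit means loss of impedance signal meaning reduced cell growth or viability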", "how_it_was_run": "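T47D cells preconditioned in phenol red-free RPMI with charcoal-stripped FBS, then dosed with 8-point 1:4 series from 100 uM (up to 0.5% DMSO). Impedance monitored up to ~80 h; area-under-curve loss versus DMSO taken as viability.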", "values": [{"smiles": "Clc1cc(Cl)c(Cl)c(Cl)c1Cl", "outcome": "inactive"}, {"smiles": "C=CCNCC=C", "AC50": "50.5 µM (active)"}, {"smiles": "Cc1cc(C)c(C=O)c(C)c1", "outcome": "inactive"}, {"smiles": "CC(C)CO", "outcome": "inactive"}, {"smiles": "N#CC1(N)CCCCC1", "outcome": "inactive"}, {"smiles": "CC(C)c1ccc2ncccc2c1", "outcome": "inactive"}, {"smiles": "Nc1cccc(N)n1", "outcome": "inactive"}, {"smiles": "COc1ccc(C(=O)/C(Br)=C\\C(=O)O)cc1", "AC50": "29.2 µM (active)"}, {"smiles": "CC(=O)CCC=C(C)C", "outcome": "inactive"}, {"smiles": "CC(=O)OCC=C(C)C", "outcome": "inactive"}, {"smiles": "CC(CC(C)C)=NO", "outcome": "inactive"}, {"smiles": "O=C(O)CCCC(=O)O", "outcome": "inactive"}, {"smiles": "C=CCCCCCCCCO", "AC50": "50 µM (active)"}, {"smiles": "CC1(C)CC(O)CC(C)(C)N1[O]", "outcome": "inactive"}, {"smiles": "O=S(=O)(O)c1ccc(Nc2nc(Nc3ccc(C=Cc4ccc(Nc5nc(Nc6ccc(S(=O)(=O)O)cc6)nc(N(CCO)CCO)n5)cc4S(=O)(=O)O)c(S(=O)(=O)O)c3)nc(N(CCO)CCO)n2)cc1", "outcome": "inactive"}, {"smiles": "COC(=O)C=Cc1ccccc1", "outcome": "inactive"}, {"smiles": "CN1CCN(C)CC1", "outcome": "inactive"}, {"smiles": "CCOB(OCC)OCC", "outcome": "inactive"}, {"smiles": "CCCCCCCCCCCCCc1ccccc1", "outcome": "inactive"}, {"smiles": "CC=C(C)C(C)=O", "outcome": "inactive"}, {"smiles": "O=C1CCCCC1C1CCCCC1", "note": "(centres undefined)", "outcome": "inactive"}, {"smiles": "CCCC/C=C/C=C\\C=O", "AC50": "88.9 µM (active)"}, {"smiles": "C=CC(=O)NCOCCCC", "outcome": "inactive"}, {"smiles": "CCCc1ccc(O)c(OC)c1", "outcome": "inactive"}, {"smiles": "CCCCC1CCC(=O)O1", "note": "(centres undefined)", "AC50": "60.6 µM (active)"}, {"smiles": "CCOC(=O)/C=C\\C(=O)OCC", "AC50": "82.6 µM (active)"}, {"smiles": "CC(Cl)COP(=O)(OCC(C)Cl)OCC(C)Cl", "note": "(centres undefined)", "outcome": "inactive"}, {"smiles": "CC/C=C\\CCOC(=O)c1ccccc1O", "AC50": "72.7 µM (active)"}, {"smiles": "CCOC(=O)[C@H](O)[C@@H](O)C(=O)OCC", "AC50": "50 µM (active)"}]}]}
